Results as given in PubChem BioAssay AID1159580 (chemical genetic matrix, 2015).
Values joined by “and” are separate entries in the source; they are usually repeats but may differ in a detail not shown here. Equal values may be shown once. In all, about 5,500 compounds went through this assay and about 2,000 (36%) were called active. About 18% were inconclusive and are not listed. Some of the results follow. Unmarked numbers belong to inactive results. No stated cut-off is given here; in the data, active means normalized growth mostly below about 0.91 (no sharp cut-off); inconclusive means no clear call, values can overlap the other calls; inactive means mostly above about 0.92.

Assay: chemical genetic growth profiling, strain panel (AID 1159580);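 further: tested at 20 µM; growth read once vehicle control cultures reached saturation at 30 °C; 1 = growth at the plate median or of vehicle wells; lower values mean less growth of the strain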
Details: S. cerevisiae deletion strains, growth OD

SMILES: COc1c2ccoc2cc2oc(=O)ccc12
- normalized growth (locus YAL021C, strain ccr4, hits give low values): 0.957
- normalized growth (locus YAL026C, strain drs2, hits give low values): 0.936
- normalized growth (locus YAL030W, strain snc1, hits give low values): 0.993
- normalized growth (locus YBL061C, strain skt5, hits give low values): 0.971
- normalized growth (locus YBR009C, strain hhf1, hits give low values): 0.886 (active)
- normalized growth (locus YBR021W, strain FUR4, hits give low values): 1.1
- normalized growth (locus YBR023C, strain chs3, hits give low values): 0.968
- normalized growth (locus YBR171W, strain sec66, hits give low values): 0.954
- normalized growth (locus YBR229C, strain ROT2, hits give low values): 0.967
- normalized growth (locus YBR231C, strain swc5, hits give low values): 0.872 (active)
- normalized growth (locus YBR279W, strain paf1, hits give low values): 0.974
- normalized growth (locus YCL011C, strain gbp2, hits give low values): 0.942
- normalized growth (locus YCL016C, strain dcc1, hits give low values): 0.959
- normalized growth (locus YCL029C, strain bik1, hits give low values): 0.647 (active)
- normalized growth (locus YCL061C, strain MRC1, hits give low values): 0.97
- normalized growth (locus YCL069W, strain vba3, hits give low values): 0.968
- normalized growth (locus YCR088W, strain abp1, hits give low values): 0.987
- normalized growth (locus YDL005C, strain med2, hits give low values): 0.996
- normalized growth (locus YDL035C, strain GPR1, hits give low values): 0.734 (active)
- normalized growth (locus YDL040C, strain nat1, hits give low values): 0.992
- normalized growth (locus YDL074C, strain BRE1, hits give low values): 0.544 (active)
- normalized growth (locus YDL101C, strain DUN1, hits give low values): 0.613 (active)
- normalized growth (locus YDL134C, strain PPH21, hits give low values): 0.703 (active)
- normalized growth (locus YDL185W, strain tfp1, hits give low values): 0.911
- normalized growth (locus YDL192W, strain arf1, hits give low values): 0.674 (active)
- normalized growth (locus YDR001C, strain nth1, hits give low values): 0.976
- normalized growth (locus YDR069C, strain doa4, hits give low values): 0.96
- normalized growth (locus YDR101C, strain arx1, hits give low values): 0.741 (active)
- normalized growth (locus YDR137W, strain rgp1, hits give low values): 1.16 [resistant] (active)
- normalized growth (locus YDR159W, strain sac3, hits give low values): 1.04
- normalized growth (locus YDR162C, strain NBP2, hits give low values): 0.617 (active)
- normalized growth (locus YDR195W, strain ref2): 1.38 [resistant] (active)
- normalized growth (locus YDR297W, strain sur2, hits give low values): 0.99
- normalized growth (locus YDR318W, strain mcm21, hits give low values): 0.699 (active)
- normalized growth (locus YDR335W, strain msn5, hits give low values): 0.953
- normalized growth (locus YDR388W, hits give low values): 0.814 (active)
- normalized growth (locus YDR392W, strain spt3, hits give low values): 0.761
- normalized growth (locus YDR502C, strain sam2, hits give low values): 0.791 (active)
- normalized growth (locus YEL003W, strain gim4, hits give low values): 0.96
- normalized growth (locus YEL037C, strain rad23, hits give low values): 0.942
- normalized growth (locus YEL061C, strain CIN8 (second series), hits give low values): 0.958
- normalized growth (locus YER015W, strain faa2, hits give low values): 0.981
- normalized growth (locus YER016W, strain bim1, hits give low values): 0.973
- normalized growth (locus YER110C, hits give low values): 0.863 (active)
- normalized growth (locus YER111C, strain swi4, hits give low values): 0.975
- normalized growth (locus YER155C, strain BEM2 (second series), hits give low values): 0.653 (active)
- normalized growth (locus YER155C, strain BEM2, hits give low values): 0.904 (active)
- normalized growth (locus YER167W, strain BCK2, hits give low values): 0.885 (active)
- normalized growth (locus YFR010W, strain ubp6, hits give low values): 0.936
- normalized growth (locus YGL078C, strain dbp3, hits give low values): 0.91 (active)
- normalized growth (locus YGL086W, strain mad1, hits give low values): 0.719 (active)
- normalized growth (locus YGL167C, strain pmr1, hits give low values): 0.981
- normalized growth (locus YGL173C, strain kem1, hits give low values): 0.96
- normalized growth (locus YGL227W, strain vid30, hits give low values): 0.976
- normalized growth (locus YGL240W, strain doc1, hits give low values): 0.896
- normalized growth (locus YGL248W, strain PDE1, hits give low values): 0.718 (active)
- normalized growth (locus YGL253W, strain hxk2, hits give low values): 0.903 (active)
- normalized growth (locus YGR078C, strain PAC10, hits give low values): 0.706 (active)
- normalized growth (locus YGR135W, strain pre9, hits give low values): 0.688 (active)
- normalized growth (locus YGR229C, strain SMI1, hits give low values): 0.839
- normalized growth (locus YGR252W, strain gcn5, hits give low values): 0.554 (active)
- normalized growth (locus YHR013C, strain ard1, hits give low values): 0.856
- normalized growth (locus YHR027C, strain rpn1, hits give low values): 0.983
- normalized growth (locus YHR030C, strain SLT2, hits give low values): 0.729 (active) and 0.802 (active)
- normalized growth (locus YHR079C, strain IRE1 (second series), hits give low values): 0.854 (active)
- normalized growth (locus YHR079C, strain IRE1, hits give low values): 0.801 (active)
- normalized growth (locus YHR094C, strain hxt1, hits give low values): 0.922 (active)
- normalized growth (locus YHR129C, strain ARP1, hits give low values): 0.863 (active)
- normalized growth (locus YHR142W, strain chs7, hits give low values): 0.826 (active)
- normalized growth (locus YHR200W, strain rpn10, hits give low values): 0.636 (active)
- normalized growth (locus YIL066C, strain RNR3, hits give low values): 0.805 (active)
- normalized growth (locus YIL073C, strain SPO22, hits give low values): 0.757
- normalized growth (locus YIL125W, strain kgd1, hits give low values): 0.869 (active)
- normalized growth (locus YIR030C, strain dcg1, hits give low values): 0.818 (active)
- normalized growth (locus YJL092W, strain hpr5, hits give low values): 0.976
- normalized growth (locus YJL095W, strain BCK1 (second series), hits give low values): 0.966
- normalized growth (locus YJL095W, strain BCK1, hits give low values): 0.337 (active) and 0.817 (active)
- normalized growth (locus YJL115W, strain asf1, hits give low values): 0.967
- normalized growth (locus YJL129C, strain trk1, hits give low values): 1.09
- normalized growth (locus YJL134W, strain LCB3, hits give low values): 0.957
- normalized growth (locus YJL154C, strain vps35, hits give low values): 0.977
- normalized growth (locus YJL164C, strain tpk1, hits give low values): 0.937
- normalized growth (locus YJL166W, strain qcr8, hits give low values): 0.91
- normalized growth (locus YJL168C, strain set2, hits give low values): 0.958
- normalized growth (locus YJL187C, strain SWE1 (second series), hits give low values): 0.766 (active)
- normalized growth (locus YJL187C, strain SWE1, hits give low values): 1
- normalized growth (locus YJR066W, strain TOR1, hits give low values): 0.829
- normalized growth (locus YKL009W, strain mrt4, hits give low values): 0.914
- normalized growth (locus YKL068W, hits give low values): 0.973
- normalized growth (locus YKL085W, strain MDH1 (second series), hits give low values): 0.915 (active)
- normalized growth (locus YKL085W, strain MDH1, hits give low values): 0.915 (active)
- normalized growth (locus YKL160W, strain elf1, hits give low values): 0.902 (active)
- normalized growth (locus YKL190W, strain CNB1, hits give low values): 0.898 (active)
- normalized growth (locus YKR001C, strain vps1, hits give low values): 0.44 (active)
- normalized growth (locus YKR026C, strain gcn3, hits give low values): 0.951
- normalized growth (locus YKR091W, strain srl3, hits give low values): 0.996
- normalized growth (locus YLL001W, strain dnm1, hits give low values): 0.977
- normalized growth (locus YLL026W, hits give low values): 0.98
- normalized growth (locus YLL041C, strain sdh2, hits give low values): 0.992
- normalized growth (locus YLR027C, strain aat2, hits give low values): 0.971
- normalized growth (locus YLR039C, strain RIC1, hits give low values): 0.906
- normalized growth (locus YLR058C, strain SHM2, hits give low values): 0.783 (active)
- normalized growth (locus YLR102C, strain apc9, hits give low values): 0.929
- normalized growth (locus YLR113W, strain HOG1, hits give low values): 0.948
- normalized growth (locus YLR221C, strain rsa3, hits give low values): 0.941
- normalized growth (locus YLR258W, strain gsy2, hits give low values): 0.975
- normalized growth (locus YLR262C, strain YPT6 (second series), hits give low values): 1.09
- normalized growth (locus YLR268W, strain sec22, hits give low values): 0.71 (active)
- normalized growth (locus YLR320W, strain mms22, hits give low values): 0.887
- normalized growth (locus YLR342W, strain FKS1, hits give low values): 1.01
- normalized growth (locus YLR357W, strain rsc2, hits give low values): 1.13
- normalized growth (locus YLR370C, strain arc18, hits give low values): 0.969
- normalized growth (locus YLR371W, strain rom2, hits give low values): 0.573 (active)
- normalized growth (locus YLR384C, strain iki3, hits give low values): 0.956
- normalized growth (locus YLR418C, strain cdc73, hits give low values): 0.494 (active)
- normalized growth (locus YML016C, strain PPZ1, hits give low values): 0.809 (active)
- normalized growth (locus YML032C, strain rad52, hits give low values): 0.411 (active)
- normalized growth (locus YML120C, strain ndi1, hits give low values): 0.901 (active)
- normalized growth (locus YML124C, strain tub3, hits give low values): 0.872 (active)
- normalized growth (locus YMR058W, strain fet3, hits give low values): 0.953
- normalized growth (locus YMR078C, strain ctf18, hits give low values): 0.878 (active)
- normalized growth (locus YMR125W, strain sto1, hits give low values): 1.03
- normalized growth (locus YMR129W, hits give low values): 0.977
- normalized growth (locus YMR205C, strain PFK2, hits give low values): 1.03
- normalized growth (locus YMR223W, strain ubp8, hits give low values): 0.764 (active)
- normalized growth (locus YMR231W, strain pep5, hits give low values): 0.983
- normalized growth (locus YMR307W, strain GAS1, hits give low values): 0.974
- normalized growth (locus YNL067W, strain RPL9B, hits give low values): 0.791 (active)
- normalized growth (locus YNL071W, strain lat1, hits give low values): 0.972
- normalized growth (locus YNL183C, strain NPR1, hits give low values): 0.858
- normalized growth (locus YNL209W, strain ssb2, hits give low values): 0.976
- normalized growth (locus YNL233W, strain BNI4, hits give low values): 0.74 (active)
- normalized growth (locus YNL248C, strain rpa49, hits give low values): 0.575 (active)
- normalized growth (locus YNL250W, strain rad50, hits give low values): 0.856 (active)
- normalized growth (locus YNL271C, strain bni1, hits give low values): 0.858 (active)
- normalized growth (locus YNL298W, strain CLA4, hits give low values): 0.77 (active)
- normalized growth (locus YNL307C, strain MCK1, hits give low values): 0.666 (active)
- normalized growth (locus YNL322C, strain KRE1 (second series), hits give low values): 1.02
- normalized growth (locus YNR049C, strain mso1, hits give low values): 0.991
- normalized growth (locus YNR052C, strain pop2, hits give low values): 0.737 (active)
- normalized growth (locus YOL006C, strain TOP1, hits give low values): 0.419 (active)
- normalized growth (locus YOL012C, strain htz1): 0.31
- normalized growth (locus YOL147C, strain pex11, hits give low values): 0.757 (active)
- normalized growth (locus YOR001W, strain rrp6, hits give low values): 0.87 (active)
- normalized growth (locus YOR061W, strain CKA2, hits give low values): 0.872 (active)
- normalized growth (locus YOR069W, strain VPS5, hits give low values): 0.852 (active)
- normalized growth (locus YOR070C, strain gyp1, hits give low values): 0.979
- normalized growth (locus YOR080W, strain dia2, hits give low values): 0.979
- normalized growth (locus YOR083W, strain WHI5, hits give low values): 0.799 (active)
- normalized growth (locus YOR106W, strain vam3, hits give low values): 0.854 (active)
- normalized growth (locus YOR136W, strain idh2, hits give low values): 0.888 (active)
- normalized growth (locus YOR144C, strain elg1, hits give low values): 0.852 (active)
- normalized growth (locus YOR184W, strain ser1, hits give low values): 0.46 (active)
- normalized growth (locus YOR231W, strain MKK1, hits give low values): 0.83 (active)
- normalized growth (locus YOR265W, strain rbl2, hits give low values): 0.989
- normalized growth (locus YOR270C, strain vph1, hits give low values): 0.751 (active)
- normalized growth (locus YOR290C, strain snf2, hits give low values): 0.877
- normalized growth (locus YOR316C, strain cot1, hits give low values): 0.975
- normalized growth (locus YPL051W, strain arl3, hits give low values): 0.91 (active)
- normalized growth (locus YPL078C, strain atp4, hits give low values): 0.893
- normalized growth (locus YPL106C, strain sse1, hits give low values): 0.78 (active)
- normalized growth (locus YPL240C, strain hsp82, hits give low values): 0.973
- normalized growth (locus YPL256C, strain CLN2, hits give low values): 0.907
- normalized growth (locus YPR119W, strain clb2, hits give low values): 0.964
- normalized growth (locus YPR141C, strain kar3, hits give low values): 0.997
- normalized growth (locus YPR163C, strain tif3, hits give low values): 0.672 (active)
- normalized growth (locus YPR167C, strain met16, hits give low values): 0.775 (active)
- normalized growth (strain wtn01, hits give low values): 0.731 (active)
